# In PubChem BioAssay AID1458 (National Center for Advancing Translational Sciences (NCATS), 2008):
# The campaign covered roughly 210,000 compounds. About 5,900 (2.8%) were called active. Inconclusive results (about 5%) are left out. Calls come from the whole dose curve; as a rule, active = well fitted activation curve with a large enough effect; inconclusive = small, poorly fitted or top-dose-only effect; inactive = no such curve, though single readings can be large or run the other way. The sample as a whole holds a higher share of actives than the screen did.
# Experiment: qHTS Assay for Enhancers of SMN2 Splice Variant Expression; note: nearly all actives have a fitted effect of over 55% in size; for activity change, positive = activation: % of control where 0% means no effect
# Details: HEK293 SMN2-luciferase splicing reporter, luminescence, 30-36 h; series mostly up to 46.1 µM; activity change, positive = activation: at the top concentration
# Description: NIH Chemical Genomics Center [NCGC] NIH Molecular Libraries Probe Production centers Network [MLPCN] MLPCN Grant: R03 MH084179-01 Assay Submitter (PI): Elliot Androphy NCGC Assay Overview: Spinal muscular atrophy (SMA) is caused by insufficient levels of the survival motor neuron protein SMN. The SMN locus on chromosome 5q13 contains two inverted copies of SMN called SMN1 and SMN2 which are 99% identical at the amino acid level. SMN1 is a fully functional protein and SMN2 skips exon 7 90% of the time. Skipping of exon 7 produces non-functional protein product. 10% of the SMN2 protein includes exon 7 and is fully functional. In the SMA disease state, mutations in the SMN1 locus are the cause of the disease state. Because only 10% of SMN2 is of the fully functional form, it is not sufficient to overcome the deficiency produced by the loss of the SMN1 product. A therapy that either increase the amount of SMN2 product made or to increase the inclusion of exon 7 has been proposed for the treatment of SMA. We have designed an assay to identify small molecules that can increase the amount of functional SMN2 product by appending a luciferase reporter gene after the native SMN2 gene, such that inclusion of exon 7 in the expressed product places the luciferase sequence in frame, thus generating functional luciferase enzyme.
# NCGC Assay Protocol Summary: This screen utilizes a luciferase reporter gene assay, combining the promoter and splicing based cassettes in tandem with the major portion of the native SMN2 cDNA, and then transfected into HEK293 cells. Compounds that increase luciferase signal presumably enhance expression of the functional SMN2 splice variant. Passaging media contained DMEM w/ glutamax (+phenol red) 10% FCS, 1x pen/strep, 200 ug/ml hygro, 1x sodium pyruvate. Assay media contained DMEM w/ glutamax (-phenol red) 10% FCS, 1x pen strep, 1x pyruvate Sequence, Parameter, Value, Description (1) Cells, […], 2000 cells/well, 1536 TC treated White solid bottom plate (2) Time, 10-12 hours, 37C 5% CO2 (3) Compound, 23 nl, MLSMR Library (4) Control Compound, 23 nL, Sodium butyrate st 4.5mM (final) conc (5) Time, 30-36 hours, 37C 5% CO2 (6) Reagent, 3 ul, One Glo (TM) from Promega (7) Time, 5-15 minutes, Room temp (8) Detector, Viewlux: luminescent read, 60 second integration, high speed 2x binning Keywords: Spinal muscular atrophy, SMA, SMN2, high throughput screening, MLSMR, MLPCN, NIH Roadmap, qHTS and NCGC
# Potency is the fitted concentration of half-maximal effect.
SMILES,Potency,"activity change, positive = activation"
CC(=O)Oc1ccccc1C(=O)Nc1ncc([N+](=O)[O-])s1,12.6 µM (active),–
CC(C)(C)C(O)(CCc1ccc(Cl)cc1)Cn1cncn1 (stereo not given),–,9.38% (inactive)
O=C(OCC1O[C@@H](OC(=O)c2cc(O)c(O)c(O)c2)[C@@H](OC(=O)c2cc(O)c(O)c(O)c2)[C@@H](OC(=O)c2cc(O)c(O)c(O)c2)[C@@H]1OC(=O)c1cc(O)c(O)c(O)c1)c1cc(O)c(O)c(O)c1 (stereo not given in full),–,-42.8% (inactive)
O=C(OCC(=O)c1cccs1)C1=COCCO1,14.1 µM (active),–
CC(C)=CCC[C@]1(C)[C@@H](CC=C(C)C)C[C@@]2(CC=C(C)C)C(=O)[C@]1(C(=O)C(C)C)C(=O)C(CC=C(C)C)=C2O,–,-64.9% (inactive)
O=C(Nc1cccc(OC(=O)N2CCCCC2)c1)N1CCOCC1,–,-21.1% (inactive)
CO[C@@H]1C[C@@H](C[C@H]2CC[C@H](C)[C@@H]([C@@H](C)C(=O)O)O2)O[C@]2(O[C@](C)([C@H]3CC[C@@](C)(C4OC([C@H]5O[C@@](O)(CO)[C@H](C)C[C@@H]5C)C[C@@H]4C)O3)C[C@H]2C)[C@@H]1C (stereo not given in full),–,-100% (inactive)
Cn1c(=O)oc2cc(S(=O)(=O)N3CCC(C(=O)Nc4ccc(OC(F)(F)F)cc4)CC3)ccc21,–,-41.6% (inactive)
CC[C@]1([C@H]2O[C@@H]([C@@H]3O[C@](O)(CO)[C@@H](C)C[C@H]3C)C[C@H]2C)CC[C@@H]([C@]2(C)CC[C@@]3(C[C@@H](O)[C@@H](C)[C@@H]([C@H](C)[C@H](OC)[C@H](C)C(=O)O)O3)O2)O1,–,-29.3% [at 20.6 µM] (inactive)
O=C(Nc1cccc(F)c1)N1CC[C@@]2(CCCN(C(=O)Oc3ccccc3)C2)C1,–,-46.3% (inactive)
NCC[Se][Se]CCN,–,-13.3% [at 9.22 µM] (inactive)
CC(=O)c1c(O)c(C)c(O)c(Cc2c(O)c3c(c(C(=O)/C=C/c4ccccc4)c2O)OC(C)(C)C=C3)c1O,inactive,–
C[N+](C)(C)CCOP(=O)([O-])OC[C@H](O)CO,–,-39.5% (inactive)
Cc1ncoc1C(=O)NCCC(c1ccccc1)c1ccccc1,–,-50.5% (inactive)
COc1cccc(C(=O)Nc2ccc(-c3cc(C(F)(F)F)nn3-c3ccccc3)cc2)c1,–,-70.6% (inactive)
N#CC(C#N)=Cc1cc(O)c(O)c([N+](=O)[O-])c1,–,8.15% (inactive)
CC(C)Oc1ccc(NC(=O)c2cc3ccccc3o2)cc1,2.51 µM (active),–
CCCCCCCCCc1ccc(OCCOCCOCCOCCOCCOCCOCCOCCOCCO)cc1,–,-96.9% (inactive)
CC(C)(C)c1ccc(OC(=O)N2CCCCC2)cc1,12.6 µM (active),–
c1ccc(Cc2nn3c(Cn4cnc5ccccc54)nnc3s2)cc1,–,-70.4% (inactive)
